# EBV gp42 inh: EBV gp42 inhibition; 220,000 tested, 0.42% active; Fluorescence polarization binding assay, mP read-out; Q1HVG2; inhibition, % (tested at 21.74 µM); in the data active = inhibition above about 50%
# Target sequence (Q1HVG2 whole entry, looked up): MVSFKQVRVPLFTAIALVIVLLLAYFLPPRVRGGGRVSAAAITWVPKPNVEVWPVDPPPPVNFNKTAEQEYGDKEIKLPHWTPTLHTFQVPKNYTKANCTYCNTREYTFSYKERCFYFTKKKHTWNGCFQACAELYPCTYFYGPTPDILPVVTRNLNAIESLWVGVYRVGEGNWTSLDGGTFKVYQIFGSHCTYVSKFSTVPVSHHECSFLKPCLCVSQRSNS
# LANA-H2A inh: blocks KSHV LANA binding to histone H2A/H2B; inhibition, % (test concentration not listed); cell-free LANA-H2A/H2B peptide, fluorescence polarization; 320,000 tested, 0.6% active; Q9QR71; in the data active = inhibition mostly above about 10%, no sharp cut-off; inactive = mostly below about 6.7%
# LANA DNA inh: inhibitors of KSHV LANA C-terminal domain DNA binding; MBP-C-LANA/FAM-LBS DNA binding, fluorescence polarization; inhibition, % at 9 µM; 340,000 tested, 0.078% active; AID 504423;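 active = highest replicate inhibition at or above 60% at 9 µM, even if other replicates fall short; inactive = all replicates below 60% inhibition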;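 note: 0% = neutral control wells and 100% = 4 µM acridine orange control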
# Keap1-Nrf2 PPI: Keap1-Nrf2 (human) interaction inhibition; Q14145; 340,000 tested, 0.15% active; Keap1 Kelch-Nrf2 peptide fluorescence polarization, 1536-well; inhibition, % at 9.4 µM; in the data active = inhibition above about 12%;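 note: human Keap1 Kelch domain with fluorescein labeled Nrf2 9mer peptide probe; 0% = neutral control wells and 100% = peptide positive control; higher means more block of Keap1 binding to Nrf2 peptide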
# GLD-1 RNA inh: GLD-1-TGE RNA interaction inhibition (C. elegans) | Q17339 | purified GLD-1 + fluorescein TGE RNA, fluorescence polarization | inhibition, % at 5.96 µM | 320,000 tested, 0.44% active | AID 2280;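 active = percent inhibition above a per-plate cutoff, the plate mean of test compounds plus 3 SD, cut at about 30% in these data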;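 note: 0% = DMSO wells with GLD-1 and probe and 100% = wells lacking GLD-1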
# eLon inh: inhibitors of E. coli Lon protease. purified E. coli Lon protease, fluorescence polarization. P0A9M0. inhibition, % at 7.94 µM. 360,000 tested, 0.42% active; in the data active = inhibition above about 13%, passing the limit was not always enough;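 note: 0% = enzyme with probe and DMSO and 100% = no enzyme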
# Numbers without * were called inactive; . = not tested or not shown; + = active, no number. An excerpt weighted towards active compounds, which were near 1.5% of everything screened.
SMILES,EBV gp42 inh,LANA-H2A inh,LANA DNA inh,Keap1-Nrf2 PPI,GLD-1 RNA inh,eLon inh
O=C(CCOc1ccccc1)Nc1ccc([N+](=O)[O-])cc1,-3,15*,0,-4,-1,9
O=c1oc2ccccc2cc1-c1nc2c(s1)CCc1ccccc1-2,-5,3,2,0,-4,-18
Clc1ccccc1CNCc1ccc2c(c1)OCO2,.,.,.,.,.,-17
CCn1c(=O)c(C(=O)NNC(=O)c2ccccc2Br)c(O)c2ccccc21,.,27*,-1,-4,10,12
O=C(Nc1sc2c(c1C(=O)O)CCC2)c1ccccc1Cl,.,3,1,4,7,-1
CC(C)(C)N1C(=O)Cc2c1nc(N)c1c(N)nc(N3CCCCC3CO)c(C#N)c21 (stereo unspecified),-7,-3,0,-13,12,50*
O=c1c(-c2ccccc2)c[nH]n1-c1cccc([N+](=O)[O-])c1,-3,1,0,2,-7,1
Cc1cc(C)cc(NC(=O)CCCN2C(=O)C(c3ccccc3)Oc3cccnc32)c1 (stereo unspecified),.,14*,0,-3,-4,-4
CCNc1ccccc1CP(=O)(c1ccccc1)c1ccccc1O (stereo unspecified),.,6,.,.,+,.
O=C(CCc1ccccc1)N[C@@H]1c2ccccc2CC[C@H]1OCc1ccccc1,.,.,1,1,.,-5
COc1cccc(NC(=O)NC(C)C2CC3CCC2C3)c1 (stereo unspecified),-3,0,0,2,4,4
CCOc1ccc(C2C=C(c3ccccc3)Nc3ncnn32)cc1 (stereo unspecified),25,2,.,.,37*,.
COc1ccc2c(c1)C(=O)Cc1ccccc1O2,.,17*,0,-5,-3,-1
Cc1cc(C(=O)NCc2ccccc2Br)no1,-19,0,-4,2,-6,-6
COc1ccc(-n2c(Cc3cc(=O)[nH]c(=O)[nH]3)nnc2SCC(=O)NC2CCCC2)cc1,6,3,0,-1,17,6
COc1cccc(C2=CC(c3ccccc3)n3ncnc3N2)c1 (stereo unspecified),24,1,.,.,51*,.
CC1C=CC=CC=CC=CC=CC=CC=CC(OC2OC(C)C(O)C(N)C2O)CC2OC(O)(CC(O)CC(O)C(O)CCC(O)CC(O)CC(=O)OC(C)C(C)C1O)CC(O)C2C(=O)O (stereo unspecified),.,.,68*,-18,.,-59
COc1ccc(C(=N/O)/C(=N/O)c2ccc(OC)cc2)cc1,2,-6,3,4,0,-2
Cc1cc(C)c(C2=CC(c3ccccc3)n3ncnc3N2)cc1C (stereo unspecified),.,-2,.,.,9,.
NC(=S)n1[nH]c(-c2ccc([N+](=O)[O-])cc2)c(N=Nc2ccc(O)cc2)c1=O,19,1,3,-3,-3,-3
CNC(=S)N1CCN(C(=O)C2CCCO2)CC1 (stereo unspecified),-8,4,-1,-1,-3,2
N#Cc1cc(Oc2ccccc2)c(-n2nnc3ccccc32)cc1C#N,-10,26*,0,-4,0,1
COc1ccc(C2(c3ccc(OC)cc3)NC(=O)N(CC(=O)NC3(C#N)CCCC3)C2=O)cc1,.,2,0,0,10,-10
O=C(c1cccc2ccccc12)N1CCCCC1,.,11*,-1,-4,8,1
Cn1c(NC(=O)c2ccccc2Br)cc(=O)n(C)c1=O,-5,1,-1,0,2,-8
SMILES,EBV gp42 inh,LANA-H2A inh,LANA DNA inh,Keap1-Nrf2 PPI,GLD-1 RNA inh,eLon inh
C[C@H](NC(=O)c1ccccc1Cl)C(=O)OCc1cn2cc(Cl)ccc2n1,.,15*,0,2,-3,-10
Cc1ccc(OCC(=O)N(C)CC(=O)Nc2ccc(F)cc2)c([N+](=O)[O-])n1,15,-2,0,-7,2,8
O=C(CN1C(=O)C2CCCN2C(=O)c2ccccc21)Nc1ccccc1-n1cccc1 (stereo unspecified),.,30*,.,.,1,.
NC(Cc1ccc(Cl)cc1)c1csc(NC(=O)NCC2CCCCC2)n1 (stereo unspecified),.,.,.,.,.,-3
COCCn1c(SCC(=O)N2CCCc3ccccc32)nc2c(c1=O)SC(C)C2 (stereo unspecified),-21,-1,3,-3,0,-2
Cc1ccc(C2C(C(=O)c3ccco3)=C(O)C(=O)N2c2nnc(C)s2)cc1 (stereo unspecified),77*,0,2,-5,34*,8
COc1cccc(-c2cn3nc(C)c(C)nc3n2)c1,-21,-1,0,-2,-8,-42
COC(=O)c1ccc(-c2noc(CN(C)Cc3ccncc3C)n2)cc1,-5,-1,-1,-3,-2,-6
COC(CNC(=O)C(=O)NCC1OCCN1C(=O)c1ccc(Cl)cc1)OC (stereo unspecified),-8,11*,-2,2,3,-13
ClCc1nc2ccccc2n1Cc1ccccc1,.,15,5,-2,57*,10
Cc1ccc(OCCNC(=O)CCc2nc3sc4c(c3c(=O)[nH]2)CCCC4)cc1,.,35*,0,2,-8,-20
CC(C)OC(=O)N(C)C[C@H]1OCc2cnnn2CCCC(=O)N([C@H](C)CO)C[C@@H]1C,.,.,.,.,.,5
Cc1ccc(NC(=O)CSc2nc(N)cc(N)n2)cc1S(=O)(=O)N1CCOCC1,-17,19*,0,1,-7,7
O=C(CSc1nc2ccccc2c(=O)n1-c1ccc(F)cc1F)NC1CCS(=O)(=O)C1 (stereo unspecified),.,.,.,.,.,3
O=C(O)c1ccccc1C(=O)NCc1ccc(F)cc1,-12,20*,3,-1,-2,-7
Cc1ccc(F)c(S(=O)(=O)NC(=O)C2(C)CCN2C(=O)CCC2CCCC2)c1 (stereo unspecified),.,.,.,.,.,-8
COC(=O)c1ccc(-c2nc(CN3CCCN(C(=O)c4ccco4)CC3)c(C)o2)cc1,.,4,0,-5,6,2
Cc1ccccc1N(C(=O)c1cccs1)c1nc2ccccc2s1,-23,0,0,4,1,-13
Cc1cccn2c(=O)c3cc(C(=O)NCc4ccco4)c(=N)n(C(C)C)c3nc12,26,0,-2,-5,49*,-6
CCOc1ccc(N(CC(=O)Nc2cccc(Br)c2)S(C)(=O)=O)cc1,.,36*,-1,-1,6,-6
CSC(=Nc1ccccc1)N=C(SCc1ccccc1)N(C)C,.,.,-1,-4,.,-4
Cc1ccc(Nc2nc(N3CCOCC3)nc(N3CCOCC3)n2)cc1,-17,-2,2,-3,2,-3
